Measurements as given in PubChem BioAssay AID624405 (Broad Institute, 2012).
In all, about 1,900 compounds went through this assay and about 250 (13%) were called active. Inconclusive results (about 4%) are left out.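 Rule for the calls: active = fitted curve reaches 40% rescue activity at or below the top valid dose, in every test run; inconclusive = test runs disagree, some active and some inactive; inactive = every run misses the threshold or moves the wrong way.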 A selection follows. Potency and affinity values are given separately.

Test: suppressors of statin myotoxicity in myotubes, dose response, cell-based, C2C12 myotubes, ATP luminescence, cherry pick (AID 624405);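 note: myotubes are challenged with simvastatin at 10 µM to lower ATP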
Conditions: C2C12 myotubes + simvastatin, 48 h, scaled: DMSO wells 0, geranylgeraniol wells 100; series mostly up to 19.5 µM; rescue activity (ATP increase): at the top concentration

| SMILES | rescue activity (ATP increase) |
| --- | --- |
| COc1ccc(N(Cc2cc(=O)[nH]c3ccccc23)C(=O)c2ccco2)cc1 | 5.33% (inactive) |
| Cc1cc(C(=O)COC(=O)CN=C2NS(=O)(=O)c3ccccc32)c(C)n1CCc1ccc(Cl)cc1 | -2.48% (inactive) |
| Cc1ccnc2nc(C(=O)OCC(=O)c3ccccc3)nn12 | -9.66% (inactive) |
| C[C@@H]1CN([C@H](C)CO)C(=O)c2cccc(NC(=O)C3CCCCC3)c2O[C@H]1CN(C)S(=O)(=O)c1ccc(Cl)cc1 | -3.58% (inactive) |
| O=C(c1cnn2c(C(F)F)cc(-c3ccccc3)nc12)N1CCc2ccccc21 | -40% (inactive) |
| CCOC(=O)c1cc(=O)n(Cc2ccccc2C)c2ccccc12 | 20.2% (inactive) |
| CCC(C)NC(=O)Cn1c(=O)n(CCCC(=O)NCc2ccccc2Cl)c(=O)c2ccccc21 (stereo unspecified) | -3.94% (inactive) |
| C[C@H](CO)N1C[C@H](C)[C@H](CN(C)C(=O)Nc2cccc3ccccc23)OCCCC[C@H](C)Oc2ccc(NS(=O)(=O)c3ccc(Cl)cc3)cc2C1=O | 16.9% (inactive) |
| C[C@@H]1CN([C@@H](C)CO)C(=O)c2cc(NC(=O)c3ccncc3)ccc2O[C@@H](C)CCCCO[C@@H]1CN(C)Cc1ccc(C(F)(F)F)cc1 | 21% (inactive) |
| CC(=O)c1c(C)[nH]c(C(=O)CSc2nnc(C3CCCCC3)n2N)c1C | 18.1% (inactive) |
| CC1CSc2nc3sc4c(c3c(=O)n21)CCCC4 (stereo unspecified) | 20.3% (inactive) |
| COc1cc2c(N3CCOCC3)cc(O)c(CC(=O)Nc3ccccc3)c2cc1OC | -14.5% (inactive) |
| O=C(Oc1ccc(C(=S)N2CCOCC2)cc1Br)c1ccccc1F | -12.4% (inactive) |
| C[C@@H]1CN([C@H](C)CO)S(=O)(=O)c2ccc(/C=C/c3ccccc3)cc2O[C@@H]1CN(C)C(=O)NC1CCCC1 | 2.94% (inactive) |
| COc1ccc(S(=O)(=O)Nc2ccc3c(c2)CC(=O)N([C@@H](C)CO)C[C@H](C)[C@@H](CN(C)Cc2ccc(Cl)c(Cl)c2)O3)cc1 | 27.9% (inactive) |
| COC(=O)c1cn(Cc2ccc(C(F)(F)F)cc2)cc(F)c1=O | -11.3% (inactive) |
| Cc1ccc(S(=O)(=O)NNC(=O)c2snnc2C)cc1 | -7.58% (inactive) |
| Cc1ccc(N2N=C(C(=O)O)CCC2=O)cc1Cl | 16.1% (inactive) |
| CC(C(=O)NCC1CCCO1)n1cccc1C(=O)c1ccccc1 (stereo unspecified) | 13% (inactive) |
| C=C(C)C1CC=C(C)/C(=N/NC(=O)c2ccc(NC(=O)CC)cc2)C1 (stereo unspecified) | -9.09% (inactive) |
| COc1ccc(NC(=O)c2cc(-c3cccs3)on2)cc1 | -2.21% (inactive) |
| c1ccc(Nc2nc(-c3cccs3)cs2)nc1 | 26% (inactive) |
| C/C(=N/Nc1nc(-c2ccc(Cl)cc2)cs1)c1cccs1 | -40.2% (inactive) |
| Cc1cc(C(=O)Nc2ccc3c(c2)C(=O)N(C)[C@@H]2CC[C@@H](CC(=O)N[C@H](C)c4ccccc4)O[C@@H]2CO3)no1 | 26.1% (inactive) |
| CC(C)[C@H](NS(=O)(=O)c1ccccc1)C(=O)OCC(=O)NC(=O)NC1CCCCC1 | -10.8% (inactive) |
| CCOC(=O)N1CCN(C(=O)Cc2ccsc2)CC1 | -30.6% (inactive) |
